Data reported in PubChem BioAssay AID1159580 (chemical genetic matrix, 2015).
Values joined by “and” are separate entries in the source; they are usually repeats but may differ in a detail not shown here. Identical values can stand only once. About 2,000 (36%) of roughly 5,500 compounds were called active. Another 18% or so got no clear call; they are omitted. Cut-off read from the data, not from the text of the source: active = normalized growth mostly below about 0.91 (no sharp cut-off); inconclusive = no clear call, values can overlap the other calls; inactive = mostly above about 0.92. This is one part of the list.

Experiment: chemical genetic growth profiling, strain panel (AID 1159580);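 note: tested at 20 µM; growth read once vehicle control cultures reached saturation at 30 °C; 1 = growth at the plate median or of vehicle wells; lower values mean less growth of the strain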
Details: growth OD

Measured: normalized growth

COc1cccc(-c2cc(=O)c3cc(OC)ccc3o2)c1
inactive: S. cerevisiae deletion strains, locus YAL013W, strain DEP1, stronger effect = lower value 0.993 | S. cerevisiae deletion strains, locus YBR229C, strain ROT2, stronger effect = lower value 0.992 | S. cerevisiae deletion strains, locus YDL035C, strain GPR1, stronger effect = lower value 0.98 | S. cerevisiae deletion strains, locus YDL074C, strain BRE1, stronger effect = lower value 0.914 | S. cerevisiae deletion strains, locus YDL101C, strain DUN1, stronger effect = lower value 0.983 | S. cerevisiae deletion strains, locus YDL134C, strain PPH21, stronger effect = lower value 0.95 | S. cerevisiae deletion strains, locus YDL185W, strain tfp1, stronger effect = lower value 1.09 | S. cerevisiae deletion strains, locus YDL192W, strain arf1, stronger effect = lower value 1.04 | S. cerevisiae deletion strains, locus YDR150W, strain NUM1, stronger effect = lower value 1 | S. cerevisiae deletion strains, locus YDR162C, strain NBP2, stronger effect = lower value 0.968 | S. cerevisiae deletion strains, locus YDR318W, strain mcm21, stronger effect = lower value 1.05 | S. cerevisiae deletion strains, locus YDR388W, stronger effect = lower value 1.03 | S. cerevisiae deletion strains, locus YEL061C, strain CIN8, stronger effect = lower value 0.979 | S. cerevisiae deletion strains, locus YER155C, strain BEM2, stronger effect = lower value 1.07 | S. cerevisiae deletion strains, locus YER167W, strain BCK2, stronger effect = lower value 0.993 | S. cerevisiae deletion strains, locus YGL078C, strain dbp3, stronger effect = lower value 1.07 | S. cerevisiae deletion strains, locus YGL086W, strain mad1, stronger effect = lower value 1 | S. cerevisiae deletion strains, locus YGL248W, strain PDE1, stronger effect = lower value 0.944 | S. cerevisiae deletion strains, locus YGR135W, strain pre9, stronger effect = lower value 1.07 | S. cerevisiae deletion strains, locus YGR229C, strain SMI1, stronger effect = lower value 0.858 | S. cerevisiae deletion strains, locus YGR252W, strain gcn5, stronger effect = lower value 0.981 | S. cerevisiae deletion strains, locus YHR030C, strain SLT2, stronger effect = lower value 0.958 and 0.966 | S. cerevisiae deletion strains, locus YHR079C, strain IRE1 (second series), stronger effect = lower value 0.987 | S. cerevisiae deletion strains, locus YHR079C, strain IRE1, stronger effect = lower value 0.967 | S. cerevisiae deletion strains, locus YHR129C, strain ARP1, stronger effect = lower value 0.98 | S. cerevisiae deletion strains, locus YIL066C, strain RNR3, stronger effect = lower value 0.94 | S. cerevisiae deletion strains, locus YIL073C, strain SPO22, stronger effect = lower value 0.945 | S. cerevisiae deletion strains, locus YIL125W, strain kgd1, stronger effect = lower value 1.05 | S. cerevisiae deletion strains, locus YJL095W, strain BCK1, stronger effect = lower value 0.857 and 0.963 | S. cerevisiae deletion strains, locus YJL134W, strain LCB3, stronger effect = lower value 1.01 | S. cerevisiae deletion strains, locus YJL187C, strain SWE1 (second series), stronger effect = lower value 0.954 | S. cerevisiae deletion strains, locus YJR043C, strain POL32, stronger effect = lower value 0.93 | S. cerevisiae deletion strains, locus YJR066W, strain TOR1, stronger effect = lower value 0.916 | S. cerevisiae deletion strains, locus YJR075W, strain HOC1, stronger effect = lower value 0.959 | S. cerevisiae deletion strains, locus YKL068W, stronger effect = lower value 1.02 | S. cerevisiae deletion strains, locus YKL085W, strain MDH1 (second series), stronger effect = lower value 1.03 | S. cerevisiae deletion strains, locus YKL085W, strain MDH1, stronger effect = lower value 1.03 | S. cerevisiae deletion strains, locus YKL190W, strain CNB1, stronger effect = lower value 1.01 | S. cerevisiae deletion strains, locus YKR001C, strain vps1, stronger effect = lower value 0.998 | S. cerevisiae deletion strains, locus YLR039C, strain RIC1, stronger effect = lower value 0.995 | S. cerevisiae deletion strains, locus YLR058C, strain SHM2, stronger effect = lower value 0.968 | S. cerevisiae deletion strains, locus YLR102C, strain apc9, stronger effect = lower value 1.03 | S. cerevisiae deletion strains, locus YLR113W, strain HOG1, stronger effect = lower value 0.983 | S. cerevisiae deletion strains, locus YLR262C, strain YPT6, stronger effect = lower value 1.06 | S. cerevisiae deletion strains, locus YLR268W, strain sec22, stronger effect = lower value 1.07 | S. cerevisiae deletion strains, locus YLR330W, strain CHS5, stronger effect = lower value 0.952 | S. cerevisiae deletion strains, locus YLR342W, strain FKS1 (second series), stronger effect = lower value 0.891 | S. cerevisiae deletion strains, locus YLR418C, strain cdc73, stronger effect = lower value 0.895 | S. cerevisiae deletion strains, locus YML016C, strain PPZ1, stronger effect = lower value 0.987 | S. cerevisiae deletion strains, locus YML032C, strain rad52, stronger effect = lower value 0.934 | S. cerevisiae deletion strains, locus YML124C, strain tub3, stronger effect = lower value 1.04 | S. cerevisiae deletion strains, locus YMR078C, strain ctf18, stronger effect = lower value 1.06 | S. cerevisiae deletion strains, locus YMR223W, strain ubp8, stronger effect = lower value 1.09 | S. cerevisiae deletion strains, locus YMR263W, strain SAP30, stronger effect = lower value 0.935 | S. cerevisiae deletion strains, locus YMR307W, strain GAS1, stronger effect = lower value 0.969 | S. cerevisiae deletion strains, locus YNL067W, strain RPL9B, stronger effect = lower value 0.946 | S. cerevisiae deletion strains, locus YNL128W, strain TEP1, stronger effect = lower value 0.99 | S. cerevisiae deletion strains, locus YNL183C, strain NPR1, stronger effect = lower value 0.96 | S. cerevisiae deletion strains, locus YNL233W, strain BNI4, stronger effect = lower value 0.889 | S. cerevisiae deletion strains, locus YNL250W, strain rad50, stronger effect = lower value 1.05 | S. cerevisiae deletion strains, locus YNL298W, strain CLA4, stronger effect = lower value 0.992 | S. cerevisiae deletion strains, locus YNL322C, strain KRE1, stronger effect = lower value 0.999 | S. cerevisiae deletion strains, locus YNR052C, strain pop2, stronger effect = lower value 1.03 | S. cerevisiae deletion strains, locus YOL006C, strain TOP1, stronger effect = lower value 0.723 | S. cerevisiae deletion strains, locus YOL012C, strain htz1 0.822 | S. cerevisiae deletion strains, locus YOL147C, strain pex11, stronger effect = lower value 0.969 | S. cerevisiae deletion strains, locus YOR061W, strain CKA2, stronger effect = lower value 1 | S. cerevisiae deletion strains, locus YOR069W, strain VPS5, stronger effect = lower value 1 | S. cerevisiae deletion strains, locus YOR231W, strain MKK1, stronger effect = lower value 0.977 | S. cerevisiae deletion strains, locus YPL256C, strain CLN2, stronger effect = lower value 0.982 | S. cerevisiae deletion strains, locus YPR141C, strain kar3, stronger effect = lower value 1.07 | S. cerevisiae deletion strains, locus YPR163C, strain tif3, stronger effect = lower value 1.07 | S. cerevisiae deletion strains, strain wtn01, stronger effect = lower value 1.09 | S. cerevisiae strains, strain wild type, stronger effect = lower value 0.972
active: S. cerevisiae deletion strains, locus YBR021W, strain FUR4, stronger effect = lower value 0.816 | S. cerevisiae deletion strains, locus YCL029C, strain bik1, stronger effect = lower value 1.1 [resistant] | S. cerevisiae deletion strains, locus YDR101C, strain arx1, stronger effect = lower value 1.13 [resistant] | S. cerevisiae deletion strains, locus YDR502C, strain sam2, stronger effect = lower value 1.14 [resistant] | S. cerevisiae deletion strains, locus YHR094C, strain hxt1, stronger effect = lower value 1.18 [resistant] | S. cerevisiae deletion strains, locus YHR200W, strain rpn10, stronger effect = lower value 1.14 [resistant] | S. cerevisiae deletion strains, locus YIR030C, strain dcg1, stronger effect = lower value 1.12 [resistant] | S. cerevisiae deletion strains, locus YJL168C, strain set2, stronger effect = lower value 1.1 [resistant] | S. cerevisiae deletion strains, locus YKL009W, strain mrt4, stronger effect = lower value 0.713 | S. cerevisiae deletion strains, locus YLR371W, strain rom2, stronger effect = lower value 1.11 [resistant] | S. cerevisiae deletion strains, locus YNL271C, strain bni1, stronger effect = lower value 1.17 [resistant] | S. cerevisiae deletion strains, locus YNL307C, strain MCK1, stronger effect = lower value 1.14 [resistant] | S. cerevisiae deletion strains, locus YOR136W, strain idh2, stronger effect = lower value 1.18 [resistant] | S. cerevisiae deletion strains, locus YOR184W, strain ser1, stronger effect = lower value 1.14 [resistant] | S. cerevisiae deletion strains, locus YOR316C, strain cot1, stronger effect = lower value 1.12 [resistant] | S. cerevisiae deletion strains, locus YPR119W, strain clb2, stronger effect = lower value 1.11 [resistant] | S. cerevisiae deletion strains, locus YPR167C, strain met16, stronger effect = lower value 1.08 [resistant]
